Measurements as given in PubChem BioAssay (EPA / NIEHS).
Active and inactive are the calls of the source. How the source made its calls: active means hit-call score of the fitted dose curve at least 0.9, where 1 is the maximum; inactive means score below 0.9.

Columns and labels:
[1] = APR_HepG2_CellLoss_1hr: Apredica 1-hour HepG2 Assay for Cell Loss (AID 2282668); conditions: high-content imaging;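 further: curves fitted both ways against DMSO so gain or loss of cells counts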
In short: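 HepG2 cells were treated for 1 h with compound at 0.39–200 uM, in duplicate, in 0.5% DMSO. After formaldehyde fixation, Hoechst 33342-stained nuclei were imaged on an ArrayScan to count cells. Data were fitted bidirectionally versus DMSO.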

[2] = APR_HepG2_MicrotubuleCSK_1hr: Apredica 1-hour HepG2 Assay for Microtubule CSK Stabilty (AID 2282669); conditions: HepG2 microtubule cytoskeleton imaging, actives raise or lower the signal
In short: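 HepG2 cells exposed 1 h to 0.39–200 uM compound (0.5% DMSO, duplicates), then formaldehyde-fixed, permeabilized and immunostained for alpha-tubulin with Hoechst nuclei. Imaged by ArrayScan high-content analysis; bidirectional fit versus DMSO.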

[3] = APR_HepG2_NuclearSize_1hr: Apredica 1-hour HepG2 Assay for Nuclear Size (AID 2282670); conditions: high-content imaging, actives raise or lower the signal
In short: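 HepG2 cells dosed 1 hr with 0.39–200 uM compound (0.5% DMSO), formaldehyde-fixed, Hoechst 33342-stained and imaged at 20x; nuclear diameter from nuclear stain, fitted bidirectionally against DMSO.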

[4] = APR_HepG2_MitoticArrest_1hr: Apredica 1-hour HepG2 Assay for Mitotic Arrest (AID 2282672); conditions: high-content imaging, actives raise or lower the signal
In short: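 HepG2 cells exposed 1 hr to compounds at 0.39–200 uM (0.5% v/v DMSO final), then fixed in 3.7% formaldehyde and immunostained for phospho-histone H3 with Hoechst 33342. Mitotic arrest scored by automated fluorescence imaging, fitted bidirectionally versus DMSO.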

[5] = APR_HepG2_P-H2AX_1hr: Apredica 1-hour HepG2 Assay for H2AX Phosphorylation (AID 2282673); conditions: high-content imaging, actives raise or lower the signal
In short: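 HepG2 dosed 1 hr at 0.39-200 uM (0.5% DMSO final), duplicate. Fixed in 3.7% formaldehyde, Triton permeabilized, immunostained for phospho-histone H2A.x (1:200) with Hoechst 33342; ArrayScan 20x imaging, bidirectional fit vs DMSO.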

[6] = APR_HepG2_MitoMass_1hr: Apredica 1-hour HepG2 Assay for Mitochondrial Mass (AID 2282674); conditions: high-content imaging, actives raise or lower the signal
In short: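 HepG2 cells dosed 1 hr with 0.39-200 uM compound (0.5% DMSO), duplicate wells. Mitochondria stained with 250 nM MitoTracker Red CMXRos for 30 min before formaldehyde fixation, imaged at 20x by ArrayScan; bidirectional fit versus DMSO.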

[7] = APR_HepG2_CellCycleArrest_24hr: Apredica 24-hour HepG2 Assay for Cell Cycle Arrest (AID 2282905); conditions: imaging, actives raise or lower the signal;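 further: cell cycle arrest scored as ratio of 2N to 4N nuclear DNA content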
In short: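 Cell cycle arrest is scored from nuclear DNA content measured by high-content imaging of Hoechst 33342-stained HepG2 cells following 24-hour treatment at ten concentrations up to 200 uM, with DMSO as baseline.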

[8] = APR_HepG2_NuclearSize_24hr: Apredica 24-hour HepG2 Assay for Nuclear Size (AID 2282907); conditions: high-content imaging, actives raise or lower the signal
In short: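 Compounds in DMSO (final 0.5%) were added to human HepG2 hepatoma cells at ten concentrations up to 200 uM for 24 hr. Fixed nuclei were stained with Hoechst 33342, and nuclear diameter was quantified from automated images.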

[9] = APR_HepG2_MicrotubuleCSK_24hr: Apredica 24-hour HepG2 Assay for Microtubule CSK Stabilty (AID 2282909); conditions: HepG2 microtubule cytoskeleton imaging, actives raise or lower the signal
In short: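 Steps: dose HepG2 for 24 h (0.39–200 uM, 0.5% DMSO); fix 30 min in 3.7% formaldehyde at room temperature; permeabilize; stain alpha-tubulin 60 min; image microtubule cytoskeleton at 20x. Signal change fitted in both directions relative to DMSO.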

[10] = APR_HepG2_MitoticArrest_24hr: Apredica 24-hour HepG2 Assay for Mitotic Arrest (AID 2282910); conditions: high-content imaging, actives raise or lower the signal
In short: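 Compounds are dosed onto HepG2 cells across ten concentrations up to 200 uM for 24 hr. Cells are then fixed in 3.7% formaldehyde, permeabilised, and labelled for phospho-histone H3 and nuclei; images are scored by cell cycle analysis and fitted bidirectionally relative to DMSO.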

[11] = APR_HepG2_MitoMembPot_24hr: Apredica 24-hour HepG2 Assay for Mitochondrial Membrane Potential (AID 2282911); conditions: imaging, actives raise or lower the signal
In short: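 Cells are dosed for 24 hr across 0.39 to 200 uM with solvent held at 0.5% DMSO. They are then stained with 250 nM MitoTracker Red CMXRos for 30 min, fixed in 3.7% formaldehyde and imaged.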

[12] = APR_HepG2_MitoMass_24hr: Apredica 24-hour HepG2 Assay for Mitochondrial Mass (AID 2282912); conditions: high-content imaging, actives raise or lower the signal
In short: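 The liver line HepG2 was dosed in duplicate across a 0.39–200 uM series, with final DMSO held at 0.5% v/v, and harvested at 24 hr. High-content imaging measured mitochondrial dye staining.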

[13] = APR_HepG2_p53Act_24hr: Apredica 24-hour HepG2 Assay for p53 Activation (AID 2282913); conditions: high-content imaging, actives raise or lower the signal;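 further: p53 protein immunofluorescence averaged per cell in HepG2 with Hoechst nuclei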
In short: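 Human HepG2 liver cells; 24 hr cpd treatment, 0.39–200 uM, 0.5% DMSO final. Fixed in 3.7% formaldehyde, permeabilized with 0.5% Triton X-100, stained with anti-p53/Cy5 plus Hoechst 33342. Six images per well at 20x; gain or loss vs DMSO.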

[14] = APR_HepG2_CellLoss_72hr: Apredica 72-hour HepG2 Assay for Cell Loss (AID 2282915); conditions: high-content imaging
In short: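 Cell number comes from Hoechst 33342-labelled nuclei, imaged at 20x after 3.7% formaldehyde fixation. Dosing was 0.39–200 uM, ten concentrations in duplicate, 0.5% DMSO final, for 72 h. Bidirectional fit relative to DMSO baseline.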

[15] = APR_HepG2_P-H2AX_72hr: Apredica 72-hour HepG2 Assay for H2AX Phosphorylation (AID 2282916); conditions: imaging, actives raise or lower the signal;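 further: phospho-histone H2A.x immunostain intensity per cell marking DNA damage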
In short: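 Following 72 hr treatment with 0.39–200 uM compound, HepG2 cells were formaldehyde-fixed, permeabilized and stained for phospho-H2A.x; signal was measured by high-content imaging and fitted bidirectionally against DMSO controls.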

[16] = APR_HepG2_CellLoss_24hr: Apredica 24-hour HepG2 Assay for Cell Loss (AID 2282908); conditions: high-content imaging;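 on AC50: fit in both directions so a hit may be cell loss or gain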
In short: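 Cell number is quantified by fluorescence imaging of Hoechst 33342-stained nuclei following dosing at 0.39–200 uM in 0.5% DMSO. Curves are fitted in both directions from the DMSO baseline.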

[17] = APR_HepG2_CellCycleArrest_72hr: Apredica 72-hour HepG2 Assay for Cell Cycle Arrest (AID 2282914); conditions: high-content imaging, actives raise or lower the signal
In short: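 Read-out is Hoechst-stained nuclear DNA content measured by automated fluorescence imaging (20x, six images per well), fitted in both directions relative to DMSO. Human HepG2 liver cells received 0.39–200 uM compound for 72 hr at 0.5% v/v DMSO.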

Measured: AC50

CC(C)(C)[C@@H](O)[C@@H](Cc1ccc(Cl)cc1)n1cncn1
active: [11] 15.8 µM | [14] 33.4 µM
not listed: [16] | [17]
inactive: all other assays above

CCCN(CCC)c1c([N+](=O)[O-])cc(C(F)(F)F)c(N)c1[N+](=O)[O-]
active: [5] 109 µM | [6] 158 µM | [11] 32.1 µM | [14] 33 µM
not listed: [4] | [16] | [17]
inactive: all other assays above

N[C@@H](Cc1cc(I)c(Oc2ccc(O)c(I)c2)c(I)c1)C(=O)O
inactive: [7] | [8] | [9] | [10] | [11] | [12] | [13] | [14] | [15]

CCOC(=O)NCCOc1ccc(Oc2ccccc2)cc1
active: [11] 56.2 µM | [14] 52.8 µM
not listed: [4]
inactive: all other assays above

CC(=O)[C@H]1CC[C@H]2[C@@H]3CCC4=CC(=O)CC[C@]4(C)[C@H]3CC[C@]12C
inactive: [8] | [11]
active: [7] 169 µM | [9] 104 µM | [10] 100 µM | [12] 106 µM | [13] 94.1 µM | [17] 165 µM | [14] 95.6 µM | [15] 94.1 µM

CC(=O)S[C@@H]1CC2=CC(=O)CC[C@]2(C)[C@H]2CC[C@@]3(C)[C@@H](CC[C@@]34CCC(=O)O4)[C@H]12
inactive: [8] | [9]
active: [7] 37.4 µM | [10] 30.2 µM | [11] 82.3 µM | [12] 29.1 µM | [13] 54.7 µM | [14] 39.3 µM | [15] 35 µM

CCOC(=O)C(C)Oc1ccc(Oc2cnc3cc(Cl)ccc3n2)cc1 (stereo unspecified)
active: [16] 58.5 µM | [14] 80.6 µM
not listed: [4] | [13] | [17]
inactive: all other assays above

N#CSCSc1nc2ccccc2s1
active: [5] 27.5 µM | [6] 28.1 µM | [7] 29.6 µM | [16] 42.9 µM | [14] 10 µM
not listed: [4] | [13] | [17]
inactive: all other assays above
